# In PubChem BioAssay AID1063 (University of Pittsburgh Molecular Library Screening Center, 2008):
# Among all 200,000 compounds or so, about 18,000 (9%) were called active. Cut-off read from the data, not from the text of the source: active = inhibition above about 50%; inactive = the rest. The entries come from a sample that favours actives as a whole.
# Assay: antileishmanial activity against promastigotes – primary screen (AID 1063);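 note: promastigotes grown with compound for 44 hours at 28 °C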
# Conditions: Leishmania major promastigotes, resazurin fluorescence viability; at 10 µM; hits give high values
row,SMILES,inhibition
1,CCSc1sc(CC)cc1C=O,5.02% (inactive)
2,Cc1cccc(NC(=O)Nc2nnc(-c3ccccc3)o2)c1,15.9% (inactive)
3,COc1ccc(-c2csc(NC(=O)COC(=O)Cc3ccc(Cl)cc3Cl)n2)cc1,1.41% (inactive)
4,N#Cc1c(NC(=O)CCCl)sc2c1CCCCC2,-0.81% (inactive)
5,N#Cc1c(NC(=O)C2CC(Cl)=CCC2C(=O)O)sc2c1CCCCC2 (stereo not given),-8.36% (inactive)
6,COCC(C)NCc1cc(Br)ccc1OC (stereo not given),-1.49% (inactive)
7,COc1ccc(C2(CNC(=O)Cc3ccc(OC)c(OC)c3)CCCC2)cc1,0.15% (inactive)
8,COC(=O)CCNc1ccc2c(c1)OCCO2,-0.44% (inactive)
9,CC1(C)CC(=O)C=C(N2CCOCC2)C1,-0.57% (inactive)
10,Cc1nccn1CC(=O)N/N=C/c1ccc(O)c(O)c1,-6.58% (inactive)
11,COc1ccc(OCC(=O)NNC(=O)c2cccc(C)c2)cc1,-6.27% (inactive)
12,N=c1c2c3c(sc2ncn1N)CCCCC3,-0.23% (inactive)
13,CCOC(=O)C1=C(CC)OC(N)=C(C#N)C1c1ccc(F)cc1F (stereo not given),11.4% (inactive)
14,CC1CCCN(S(=O)(=O)c2ccc(N(C(=O)c3cnccn3)C(C(=O)NC3CCCCC3)c3cccs3)cc2)C1 (stereo not given),69.2% (active)
15,CCN(CC)CCNC(=O)c1ccc(NC(=O)c2c(F)cccc2Cl)cc1,7.35% (inactive)
16,O=C(Nc1ccc(-c2ccc3nncn3n2)cc1)C1CCCCC1,-4.63% (inactive)
17,O=C(Nc1cccc(O)c1)c1ccc(C(=O)c2ccccc2)o1,26.7% (inactive)
18,O=C(C1CCN(S(=O)(=O)c2cnc[nH]2)CC1)N1CCN(Cc2ccc3c(c2)OCO3)CC1,-5.72% (inactive)
19,CN(CC(=O)NCCc1ccccn1)S(=O)(=O)c1ccc(Cl)cc1,6.18% (inactive)
20,CN1CCN(CCNC(=O)Nc2ccc([N+](=O)[O-])cc2)CC1,-0.61% (inactive)
21,Cc1ccc(S(=O)(=O)NNC(=O)Nc2cccc3ccccc23)cc1,34.5% (inactive)
22,O=C(Nc1nnc(Cc2ccc(Cl)cc2)s1)c1cccnc1,-10.8% (inactive)
23,CN1CCN(C(=O)N2c3ccccc3CCc3ccccc32)CC1,-0.1% (inactive)
24,O=C(Nc1ccc(CSc2ccccc2)cc1)c1ccc(CN2CCOCC2)cc1,95.2% (active)

row,SMILES,inhibition
1,COC(C(=O)NCc1ccccc1C)c1ccccc1 (stereo not given),-3.9% (inactive)
2,N#Cc1c(C(F)(F)F)cc(-c2ccc(Cl)cc2)nc1SCC(=O)O,-6.26% (inactive)
3,Clc1ccc(N/N=C/c2cccs2)nn1,-2.51% (inactive)
4,S=C(NCc1cccnc1)Nc1ccc(Cl)cc1Cl,10.6% (inactive)
5,C=CCn1c(COc2ccc(F)cc2)nnc1SCC(=O)Nc1cccc(S(N)(=O)=O)c1,1.1% (inactive)
6,O=Cc1ccc(OCc2cn3ccccc3n2)cc1,-8.44% (inactive)
7,Cc1cc(C)nc(N/N=C/c2c(C)oc3ccccc23)n1,3.92% (inactive)
8,COC(=O)CSc1ccc2nnc(CCNS(=O)(=O)c3ccc(C)cc3)n2n1,2.97% (inactive)
9,CCc1nnc(NC(=O)c2cccc(S(=O)(=O)N(C)c3ccc(OC)cc3)c2)s1,-0.19% (inactive)
10,CCN1CCCC1Cn1cnc2c([nH]c3cc(OC)ccc32)c1=O (stereo not given),10.5% (inactive)
11,COc1ccc(N2CCN(C(C)=C3C(=O)c4ccccc4C3=O)CC2)cc1,0.6% (inactive)
12,Cc1ccc(-c2noc(CC(c3ccccc3)c3ccccc3)n2)cc1,7.54% (inactive)
13,CC1Cc2ccccc2N1S(=O)(=O)c1c(N)n(C)c(=O)n(C)c1=O (stereo not given),99.8% (active)
14,COc1ccc(OC)c(NC(=O)CCN2CCC(C)CC2)c1,1.65% (inactive)
15,CCCn1nc(C(=O)N2CCCc3ccccc32)c2ccccc2c1=O,26.1% (inactive)
16,O=C(CCc1ccccc1)NNC(=O)c1ccc(Br)cc1,-3.53% (inactive)
17,COC(=O)C1=C(C)N(C(C)c2ccccc2)C(=O)/C1=C\c1ccco1 (stereo not given),12.7% (inactive)
18,CCc1n[nH]c(=S)n1/N=C/c1c[nH]c2ccc(Br)cc12,11.7% (inactive)
19,COc1ccccc1CNC(=O)CN1CCC(n2cnc3cc(F)ccc32)CC1,0.36% (inactive)
20,Cc1ccc(-n2c(O)c(C=Nc3ccc(S(=O)(=O)Nc4ncccn4)cc3)c3ccccc3c2=O)cc1C,-5.1% (inactive)
21,O=C(Cn1c(-c2cscn2)nc2ccccc21)Nc1ccc(Cl)cc1,16.4% (inactive)
22,COCC(C)n1c(C)cc(C(=O)COc2ccc(C)nc2[N+](=O)[O-])c1C (stereo not given),3.94% (inactive)
23,C=CCOC(=O)C1=C(C)N=C2SCCC(=O)N2C1/C=C/c1ccccc1OC (stereo not given),7.43% (inactive)
24,COc1c(C)cc(C(=O)C2CCCN(S(=O)(=O)c3c(C)noc3C)C2)cc1C (stereo not given),6.97% (inactive)

row,SMILES,inhibition
1,Oc1ccc(N2CCN(C(=S)NCc3ccccc3)CC2)cc1,53.4% (active)
2,CC(=O)c1c(C)[nH]c(C(=O)OCC(=O)Nc2cc(S(=O)(=O)N3CCCCC3)ccc2C)c1C,95.4% (active)
3,CC(=O)NC1=NN(C(C)=O)C(C)(c2ccc(C)cc2)S1 (stereo not given),63.1% (active)
4,Cc1cc(C)cc(NC(=O)CSc2ccccc2)c1,1.71% (inactive)
5,COc1cc(NC(=O)c2ccccc2NS(=O)(=O)c2ccc(Cl)s2)cc(OC)c1,74.3% (active)
6,CCOc1ccc(S(=O)(=O)N2CCCCCC2)c2ccccc12,14% (inactive)
7,O=c1c2ccccc2c(-c2ccccc2)nn1-c1ccccn1,-0.99% (inactive)
8,COc1ccc(Cn2nnc3c(=O)[nH]c(C4CCN(C(=O)c5ccccc5Cl)CC4)nc32)cc1,-0.57% (inactive)
9,COc1ccc(NC(=O)CN(C)CC(=O)Nc2cccc(C(F)(F)F)c2)cc1,6.17% (inactive)
10,Cc1oc(-c2ccccc2F)nc1CS(=O)(=O)CC(=O)NCCCN(C)C1CCCCC1,2.98% (inactive)
11,Cc1ccc(SC(C)C(=O)NCc2ccc(F)cc2)cc1 (stereo not given),-1.71% (inactive)
12,CC(C)n1c(-c2ccncc2)n[nH]c1=S,-1.76% (inactive)
13,CCCNC(=O)c1ccc(Cl)c(Cl)c1,-4.03% (inactive)
14,O=S(=O)(Nc1ccccn1)c1cccc(S(=O)(=O)c2ccc(Cl)cc2)c1,-10.8% (inactive)
15,COc1ccc(C(=O)NC(Cc2ccc(OC(=O)c3ccc(OC)cc3)cc2)C(=O)O)cc1 (stereo not given),-3.89% (inactive)
16,CCc1nc(C)cn1S(=O)(=O)c1cc([N+](=O)[O-])ccc1Cl,89.9% (active)
17,Cc1[nH]c2ccccc2c1CCN(Cc1cccs1)C(=S)NC(C)(C)C,-1.09% (inactive)
18,O=C(NNS(=O)(=O)c1ccc(F)cc1)c1cnccn1,-7.62% (inactive)
19,COc1ccc(Cc2n[nH]c(=S)n2NC(=O)Nc2ccc(C)cc2)cc1,-2.58% (inactive)
20,COc1ccc(CSc2nc(N3CCOCC3)c3c(c2C#N)CC(C)(C)OC3)cc1,66.8% (active)
21,O=C(NNC(=O)c1ccccc1[N+](=O)[O-])Nc1ccccc1C(F)(F)F,0.59% (inactive)
22,Cc1ccc([N+](=O)[O-])c(OCCCNCC(C)O)c1 (stereo not given),-0.76% (inactive)
23,Cc1ccc(N=C2NC(=O)c3cccc([N+](=O)[O-])c32)cc1,-1.43% (inactive)
24,O=C(Cc1c(F)cccc1Cl)Nc1ccc(-n2cnnn2)cc1,1% (inactive)

row,SMILES,inhibition
1,O=C(Nc1ccc2c(c1)CCC2)c1ccc(Br)s1,14.6% (inactive)
2,CN(CC(=O)NC1CCCC1)S(=O)(=O)c1cnc[nH]1,-0.93% (inactive)
3,O=C(Nc1ccccc1)/C(=C/c1ccc([N+](=O)[O-])cc1)NC(=O)c1ccccc1,-0.93% (inactive)
4,Cc1nn(CCOc2ccc(Br)cc2)c(C)c1[N+](=O)[O-],-0.48% (inactive)
5,COc1cc(C(=O)N[C@@H](C)C(=O)NCc2ccco2)cc(OC)c1OC,-6.03% (inactive)
6,c1ccc(CSCCc2ccncc2)cc1,1.66% (inactive)
7,CCOc1ccc(S(=O)(=O)n2ccnc2)c2ccccc12,-5.02% (inactive)
8,O=C(CCCN1C(=O)/C(=C/c2ccccc2)SC1=S)Nc1ccc(O)cc1,56.3% (active)
9,CCOc1ccc(Br)cc1CSC(=N)N,33.2% (inactive)
10,CC1CC(C)CN(C/C=C/c2ccccc2[N+](=O)[O-])C1 (stereo not given),83.9% (active)
11,O=C(Nc1ccc2c(c1)OCCO2)C(c1ccc(F)cc1)N1CCCCC1 (stereo not given),58.5% (active)
12,N#CC1(C#N)C(C(=O)C23CC4CC(CC(C4)C2)C3)C12CCOCC2 (stereo not given),4.33% (inactive)
13,CC(=O)c1c(C)[nH]c(C(=O)OCC(=O)NCCC(C)C)c1C,3.75% (inactive)
14,NC(=O)COC(=O)/C=C/c1ccc2ccccc2n1,8.85% (inactive)
15,Cc1ccc(NCc2n[nH]c(=S)n2-c2ccccc2)cc1Cl,-7.27% (inactive)
16,CCOc1ccc(C(CC(=O)O)n2cnnn2)cc1OC (stereo not given),-5.12% (inactive)
17,CCCCCCCCn1c2c(c(=N)c3c1CCC3)CCCC2,101% (active)
18,Cc1cc(OCCCN2CCN(Cc3ccccc3)CC2)ccc1[N+](=O)[O-],94.3% (active)
19,N#C/C(=C/c1cccc([N+](=O)[O-])c1)c1nnc2n1CCCCC2,81.3% (active)
20,O=S(=O)(O)c1nc2ccccc2n1Cc1ccc(Cl)cc1,-5.39% (inactive)
21,Brc1ccc(OCCn2ccnc2)cc1,9.23% (inactive)
22,COC(=O)N/N=C/c1cn(CCCOc2ccc(C)cc2)c2ccccc12,55.6% (active)
23,CCc1nnc(NC(=O)CSc2nc(SC)ns2)s1,-6.1% (inactive)
